Assay outcomes deposited in PubChem BioAssay by Broad Institute.
Not all results are given here.
aSyn 5UTR act = Activators via SNCA 5'UTR binding, MLPCN; alpha-synuclein 5'UTR reporter, activators screen; activity score, % (tested at 7.5 µM), hits read low; 300,000 compounds, 7.1% hits; AID 1814, 2009; in the data active means activity score below about -60%
Starred values were filed as active, the others as inactive.

SMILES | aSyn 5UTR act
O=C(Nc1ccccc1F)c1ccc(C(=O)c2ccccc2)cc1 | -100.1*
Oc1ccc(C2C(c3ccccc3)=NN=C(c3ccccc3F)N2O)c(O)c1 (configuration not stated) | -91.4*
CSc1ccc(N=Nc2c(C)[nH]n(C)c2=O)cc1 | -62.1*
CCOc1ccc(N=C2NC(=O)S/C2=C\c2ccc(N(C)C)cc2)cc1 | -128.8*
COCc1nc(-c2ccc(-c3ccccc3)nc2OC)no1 | -100.3*
CC(=O)Nc1ccc(Nc2nc(-c3sc(C)nc3C)cs2)cc1 | -77.2*
CCOc1ccc(/C=C/C(=O)C(C(N)=O)=C2SCCS2)cc1 | -161.5*
O=C(CN1CC[n+]2c(-c3cccs3)csc21)c1ccc(-c2ccccc2)cc1 | -64.6*
CN1CCN(c2ccc(-c3ccc4ccccc4n3)cc2)CC1 | 111.6
COc1ccc(C(=O)O/N=C(\N)c2ccccn2)cc1 | 60.6
CC1(C)C2C/C(=N\O)C(C)(/[N+]([O-])=C/c3cccc([N+](=O)[O-])c3)CC21 (configuration not stated) | -62.4*
O=C(Cn1cnc2ccc(Cl)cc2c1=O)c1cccs1 | -136.1*
O=S(=O)(Nc1cc(Sc2cccc3cccnc23)c(O)c2ccccc12)c1ccccc1 | -138.9*
c1ccc(COc2ccc3nocc3c2)cc1 | -104.3*
N#Cc1cc2cc3c(cc2nc1SCC(=O)N1CCCC1)OCCO3 | -84.6*
Nc1nc(-c2ccccn2)nc(N)c1Cc1ccccc1F | -246.3*
COc1ccc(CN=C2NN=C(c3ccc(Cl)cc3)CS2)cc1 | -103.3*
Cn1nc(-c2ccc(Cl)cc2)c2cc(C(=O)NCCCN3CCOCC3)sc21 | -134.0*
NC(=S)N=Nc1c(O)n(Cc2ccc(Br)cc2)c2ccccc12 | 64.4
CSc1ccc(/C=N/NC(=O)c2sccc2C)cc1 | -88.7*
Cc1ccc(-c2csc(NC(=O)c3ccc([N+](=O)[O-])o3)n2)cc1 | -234.1*
O=C(O)CN1C(=O)/C(=C\c2cccc(OCc3ccc(Cl)cc3Cl)c2)SC1=S | -105.5*
CC(C)n1cnc2cc(NC(=O)c3ccco3)ccc21 | -71.2*
CN(C)/C=C/C(=O)c1ccc(Cl)c([N+](=O)[O-])c1 | -73.2*
CCOC(=O)c1cc2c(s1)-c1ccccc1CC2 | -97.5*
SMILES | aSyn 5UTR act
O=C1CC(c2cc(Br)ccc2F)c2cc3c(cc2N1)CCC3 (configuration not stated) | 65.1
O=C(Nc1cccc(O)c1)c1ccc([N+](=O)[O-])cc1Cl | -86.1*
Cc1cc2c(NCCc3ccccc3)ncnc2s1 | -63.5*
O=C(Nc1ccc(NC(=O)c2ccco2)cc1)c1ccco1 | -109.3*
O=C(c1cccs1)N1CCn2c1nc1ccccc12 | -117.8*
Cc1ccc(NCC(=O)N/N=C\C(Br)=C\c2ccccc2)cc1 | -65.0*
Nc1c(-c2ccccc2)cnn1-c1cccc(Cl)c1 | -144.4*
C/C(=N\NC(=O)Nc1ccccc1)c1ccccc1 | -80.4*
CC(C)c1ccc(NC(=O)[C@@H]2CCC(=O)N2C2OC(=O)c3ccccc32)cc1 (some centres not stated) | -79.3*
C/C(=N\NC(=S)NCc1ccccc1)c1ccccc1F | -70.4*
COc1ccc(NC(=O)Nc2nnc(-c3cccs3)s2)cc1 | -112.8*
Cc1ccc(C2=NNC3(CCOC(C)(C)C3)S2)cc1 (configuration not stated) | -163.9*
O=C(Cc1cccs1)Nc1ccc(N2CCOCC2)cc1 | -96.7*
CC(=O)c1cccc(Nc2ccc(-c3ccccc3F)nn2)c1 | -155.5*
O=C(Nc1ccc(F)cc1)Nc1ccc(N2CCOCC2)c2nonc12 | -145.0*
Cc1cc(C)c2c(N)c(C(=O)Nc3ccc([N+](=O)[O-])cc3)sc2n1 | -144.1*
COc1ccc(-c2coc3cc(O)ccc3c2=O)cc1O | -89.6*
CC1CCC(NC(=O)N(CCCl)N=O)CC1 (configuration not stated) | -137.7*
COc1ccc(-c2cc(-c3cc(OC)ccc3O)[nH]n2)cc1 | -199.2*
CC(=O)Nc1ccc2c(c1)C(=O)c1ccccc1C2=O | -185.3*
Fc1ccc(/C=N/Nc2ncnc3nc[nH]c23)cc1F | -74.4*
O=C(c1ccco1)N1CCN(Cc2c(F)cccc2Cl)CC1 | -74.8*
OCCNCc1ccc(OCc2ccc(Cl)cc2Cl)cc1 | -83.8*
Cc1ccc(NC(=O)CN2CCCCCC2)c(Br)c1 | -203.6*
Cc1ccc(-c2nc3ccccc3[nH]2)cn1 | -98.5*
SMILES | aSyn 5UTR act
CCn1c(SCC(=O)Nc2ccc(C(C)=O)cc2)nc2ccccc21 | -70.0*
Cc1nc(C)c(-c2ccc(SCc3ccccc3C)nn2)s1 | -97.5*
Cc1cc(Cl)c2oc(C(=O)NCCC3CCCCO3)c(C)c2c1 (configuration not stated) | -62.9*
O=c1ccc2ccc(OCc3ccccc3)cc2o1 | -80.3*
O=[N+]([O-])c1ccc(-c2cn(-c3ccccc3F)c(=S)[nH]2)cc1 | -93.8*
Brc1ccc(-c2nnc(-c3ccccc3Br)o2)cc1 | -100.1*
Cc1cccc(N2CCN(C(=O)CCCOc3ccccc3)CC2)c1C | -85.9*
O=[N+]([O-])c1ccc(N2CCc3ccccc3C2)cc1 | -117.4*
CC(C)(C)c1ccc(NC(=O)c2c(F)cccc2Cl)cc1 | -101.1*
O=C1C2=C(c3ccccc31)[N+](=O)C1CCCCC1N2[O-] (configuration not stated) | -72.6*
Cc1nc2ncccn2c1-c1csc(Nc2ccc(O)cc2)n1 | -66.7*
Cc1ccc(Sc2c(CO)c(-c3ccccc3)nn2C)cc1 | -86.4*
O=C(Nc1ccc(OCc2ccccc2)cc1)c1cccs1 | -158.1*
CC1CC1c1ccc(/C=C(\C#N)C(=O)Nc2ccc(Cl)cc2)o1 (configuration not stated) | -327.9*
COc1ccc(C2OC(=O)CC2C(=O)NCc2ccc(Cl)cc2)cc1OC (configuration not stated) | -77.8*
Clc1cccc(N/N=C/c2ccncc2)c1 | -117.4*
O=C(NCC(O)c1ccccc1)c1ccccc1 (configuration not stated) | -79.7*
O=C(Nc1ccc2oc(-c3cccc(F)c3)nc2c1)c1ccccc1F | -119.7*
O=C(/C=C/c1c(F)cccc1Cl)N1CCc2ccccc2C1 | -85.1*
COc1ccc(NC(=O)/C=C/c2ccccc2)c([N+](=O)[O-])c1 | -175.7*
C=CCn1c(C)cc(C2=NNC(=NC(C)(C)C)SC2)c1C | 89.4
C#CCN1C(=O)S/C(=C\c2ccc(-c3ccc(C(=O)O)cc3C)o2)C1=O | -190.5*
CSCc1ccc(C(=O)Nc2ccc(C(N)=O)cc2)cc1 | -141.4*
O=C(/C=C/c1ccc2ccccc2n1)c1cc(Cl)ccc1O | -69.2*
Cc1ccc(Nc2ncnc3sc(C)c(C)c23)cc1 | -182.1*
SMILES | aSyn 5UTR act
CCOc1ccc(-c2nnc(NC3=NCCCCC3)o2)cc1 | -117.0*
CCOC(=O)CNC(=O)c1cc(-c2ccccn2)nc2c(C)c(Cl)ccc12 | -65.6*
O=C(Nc1ccc2c(c1)C(=O)NC2=O)c1ccc2ncsc2c1 | -62.6*
COc1ccc2c(c1)CCc1sc(NC(=O)c3ccco3)nc1-2 | -114.0*
CCC(=O)NC(c1cccs1)c1ccc2cccnc2c1O (configuration not stated) | 79.6
O=C(Nc1ccc2oc(-c3ccccc3F)nc2c1)c1cncc(Br)c1 | -65.0*
COc1cccc(-c2cn3nc(C)c(C)nc3n2)c1 | -69.9*
NC(=O)c1ccsc1NC(=O)COc1ccccc1 | -136.5*
NC1=NN=C(c2ccc3c(c2)OCCO3)CS1 | 56.8
c1ccc2c(-c3nc(-c4ccncc4)no3)cccc2c1 | -271.7*
Cc1cccc2nc(COc3ccc4ccccc4c3Br)cn12 | -202.6*
O=C1Nc2ccccc2/C1=N/c1sc2c(c1C(=O)NCCc1ccccc1)CCCC2 | -86.8*
Cc1ccc(Cc2nc(-c3ccccn3)no2)cc1 | -94.6*
CCCC(C)C(=O)Nc1ccc2c(c1)OCCO2 (configuration not stated) | -77.1*
